Records with an inconclusive call do not appear. The source made the active and inactive calls. Unless noted, calls follow the shape of the dose curve; as a rule, active = well fitted curve in the direction sought with a large enough effect in the repeat runs; inconclusive = weak or mixed curves; inactive = no such curve, though single readings can be large; an effect the other way counts as inactive or inconclusive.
Columns and labels:
[1] = molecular target: Luciferin 4-monooxygenase (Photinus pyralis) (UniProt P08659); assay: qHTS assay to identify small molecule inhibitors of firefly luciferase (AID 1224835); also: series mostly up to about 120 µM; nearly all actives have a fitted effect of over 25% in size
Chain of Luciferin 4-monooxygenase (Photinus pyralis) (P08659 whole entry, looked up): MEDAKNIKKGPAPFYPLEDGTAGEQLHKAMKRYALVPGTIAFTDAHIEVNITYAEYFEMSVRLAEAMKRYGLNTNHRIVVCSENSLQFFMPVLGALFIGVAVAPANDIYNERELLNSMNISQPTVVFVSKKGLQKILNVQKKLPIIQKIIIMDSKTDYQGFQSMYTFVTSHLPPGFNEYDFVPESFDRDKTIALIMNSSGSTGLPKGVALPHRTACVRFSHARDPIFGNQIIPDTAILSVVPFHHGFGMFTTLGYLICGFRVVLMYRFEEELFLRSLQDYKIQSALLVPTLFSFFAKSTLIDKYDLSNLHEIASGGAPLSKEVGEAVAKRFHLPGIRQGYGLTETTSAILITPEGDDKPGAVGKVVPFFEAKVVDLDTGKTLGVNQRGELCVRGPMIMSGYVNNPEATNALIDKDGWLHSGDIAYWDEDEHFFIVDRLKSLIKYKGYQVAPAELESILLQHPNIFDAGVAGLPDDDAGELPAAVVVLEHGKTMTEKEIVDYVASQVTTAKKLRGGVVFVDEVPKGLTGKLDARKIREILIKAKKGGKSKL
Outline: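 Biochemical qHTS: compounds run as interplate titrations against purified firefly enzyme, with D-luciferin and ATP each at its KM concentration. Light output recorded by CCD imaging.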

[2] = qHTS assay to identify small molecule antagonists of the constitutive androstane receptor (CAR) signaling pathway - cell viability counter screen (AID 1224837); also: series mostly up to about 92 µM; nearly all actives have a fitted effect of over 45% in size
Outline: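 In quantitative HTS format, compounds at 15 concentrations were applied to HepG2 cells double-transfected with hCAR and CYP2B6-2.2kb under 50 nM CITCO stimulation; live-cell protease activity was read after 23 hr via CellTiter-Fluor.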

[3] = molecular target: Nuclear receptor subfamily 1 group I member 3 (Homo sapiens) (UniProt Q14994); assay: qHTS assay to identify small molecule antagonists of the constitutive androstane receptor (CAR) signaling pathway (AID 1224838); also: nearly all actives have a fitted effect of over 40% in size
Chain of Nuclear receptor subfamily 1 group I member 3 (Homo sapiens) (Q14994 whole entry, looked up): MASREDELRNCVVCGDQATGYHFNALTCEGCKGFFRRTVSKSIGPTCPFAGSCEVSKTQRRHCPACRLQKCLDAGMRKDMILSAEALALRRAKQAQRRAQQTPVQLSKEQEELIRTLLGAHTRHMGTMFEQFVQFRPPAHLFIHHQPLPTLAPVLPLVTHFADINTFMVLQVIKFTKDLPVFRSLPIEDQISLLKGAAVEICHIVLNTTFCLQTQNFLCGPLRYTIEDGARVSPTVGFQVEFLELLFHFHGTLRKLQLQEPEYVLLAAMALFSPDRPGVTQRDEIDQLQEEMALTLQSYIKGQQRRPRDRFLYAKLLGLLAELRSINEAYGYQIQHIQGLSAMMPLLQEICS
Outline: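 CITCO-stimulated (50 nM final) HepG2 cells stably transfected with hCAR and CYP2B6-2.2kb luciferase were exposed to compounds at 15 concentrations for 24 h at 37 C/5% CO2. A luciferase reagent was added and luminescence recorded after 30 min.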

[4] = molecular target: Nuclear receptor subfamily 1 group I member 3 (Homo sapiens) (UniProt Q14994); assay: qHTS assay to identify small molecule agonists of the constitutive androstane receptor (CAR) signaling pathway (AID 1224839);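 also: HepG2 cells stably carrying human CAR and a CYP2B6 luciferase reporter; series mostly up to about 92 µM; nearly all actives have a fitted effect of over 15% in size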
Outline: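 HepG2 cells stably co-transfected with hCAR and a CYP2B6-2.2kb luciferase reporter; compounds at 15 concentrations with 0.75 uM PK11195 present. After 24 hr at 37 C, luciferase read by ONE-Glo luminescence.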

[5] = molecular target: Thyrotropin receptor (Homo sapiens) (UniProt P16473); assay: qHTS assay to identify small molecule agonists of the thyroid stimulating hormone receptor (TSHR) signaling pathway (AID 1224843; calls by dose curve; also: nearly all actives have a fitted effect of over 45% in size)
Chain of Thyrotropin receptor (Homo sapiens) (P16473 whole entry, looked up): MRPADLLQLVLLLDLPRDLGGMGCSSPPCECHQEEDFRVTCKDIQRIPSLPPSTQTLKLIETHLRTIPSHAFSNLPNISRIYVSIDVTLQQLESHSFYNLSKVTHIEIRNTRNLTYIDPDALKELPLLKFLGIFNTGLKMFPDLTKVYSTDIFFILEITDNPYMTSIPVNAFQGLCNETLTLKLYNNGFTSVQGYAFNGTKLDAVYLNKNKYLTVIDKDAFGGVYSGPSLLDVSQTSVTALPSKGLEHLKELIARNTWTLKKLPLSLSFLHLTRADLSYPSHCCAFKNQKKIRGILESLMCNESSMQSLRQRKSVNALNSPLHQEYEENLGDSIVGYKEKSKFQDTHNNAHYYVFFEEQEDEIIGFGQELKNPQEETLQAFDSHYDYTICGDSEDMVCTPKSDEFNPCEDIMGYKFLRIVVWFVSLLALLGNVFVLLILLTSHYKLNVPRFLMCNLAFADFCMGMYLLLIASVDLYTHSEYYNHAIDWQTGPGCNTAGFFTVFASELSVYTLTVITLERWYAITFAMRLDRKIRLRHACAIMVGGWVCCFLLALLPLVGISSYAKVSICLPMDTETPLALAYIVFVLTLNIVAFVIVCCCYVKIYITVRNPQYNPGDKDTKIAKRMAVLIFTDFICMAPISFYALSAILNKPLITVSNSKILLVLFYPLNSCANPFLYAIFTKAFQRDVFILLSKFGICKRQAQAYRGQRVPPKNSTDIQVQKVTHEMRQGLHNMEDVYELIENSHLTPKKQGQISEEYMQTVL
Outline: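 HEK293/TSHR, 800 cells/well; cpd 30 min RT; add cAMP-d2 + anti-cAMP-cryptate, 1 h RT; fluorescence read on plate reader. 15-pt titration, n=3.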

[6] = qHTS assay to identify small molecule agonists of the constitutive androstane receptor (CAR) signaling pathway - cell viability counter screen (AID 1224836); also: series mostly up to about 92 µM; nearly all actives have a fitted effect of over 45% in size
Outline: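 HepG2 cells stably carrying hCAR and a CYP2B6-2.2kb reporter; 15-concentration compounds plus PK11195 (final 0.75 uM), 23 hr at 37 C/5% CO2. Viability read by CellTiter-Fluor fluorescence.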

[7] = qHTS assay to identify small molecule antagonists of the estrogen related receptor signaling pathway with the pleiotropic PPARgamma coactivator (PGC) from Tox21 10K library - cell viability counter screen (AID 1224840; active = well fitted cell-killing curve with a large enough effect in the repeat runs, not every such curve was filed as active; also: nearly all actives have a fitted effect of over 40% in size)
Outline: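 Viability counter screen, PGC/ERR cells: 17.5 h compound exposure at 37 C, CellTiter-Fluor fluorescence endpoint.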

[8] = qHTS assay to identify small molecule antagonists of the estrogen related receptor signaling pathway with the pleiotropic PPARgamma coactivator (PGC) from Tox21 10K library (AID 1224841; call rule not given here; also: series mostly up to about 92 µM; actives are mostly falling curves and most rising ones were filed inactive; nearly all actives have a fitted effect of over 50% in size)
Outline: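 In the PGC/ERR line, DMSO solutions of test chemicals are pin-delivered to 2,000 cells/well six hours after dispensing. Following eighteen hours' incubation, One-Glo reagent is added and luminescence recorded.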

[9] = qHTS assay to identify small molecule agonists of the estrogen related receptor signaling pathway with the pleiotropic PPARgamma coactivator (PGC) from Tox21 10K library (AID 1224842); also: nearly all actives have a fitted effect of over 15% in size
Outline: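 PGC/ERR reporter cell line, 2,000 cells per well, incubated 6 h at 37 C before 23 nL compound in DMSO was added. After 18 h at 37 C, One-Glo luminescence read following 30 min at room temperature.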

Measured: Potency

ClC(Cl)(Cl)Br
inactive: [1] | [2] | [3] | [4] | [5]

CCOC(=O)c1ccccc1N
not listed: [8] | [9]
inactive: all other assays above

CN(C)P(=O)(N(C)C)N(C)C
not listed: [3] | [4] | [7]
inactive: all other assays above

[Cl-].[Cl-].[Cl-].[Fe+3]
inactive: [2] | [7]

Source: PubChem BioAssay (Tox21)
